Assay [1] concerns the target Nuclear receptor subfamily 1 group I member 2 (Homo sapiens) (UniProt O75469). The assay can be described thus: NVS_NR_hPXR: NovaScreen (NVS) Nuclear Receptor Binding Assay for human Pregnane X Receptor (PXR) (AID 2283365).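 Also: a drop in FRET signal versus DMSO baseline means the compound binds.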 In short, it runs like this:
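TR-FRET signal read at 2 h in a cell-free human PXR binding format. DMSO served as negative control and baseline; activity scored as signal loss. Single-concentration duplicate screen (25 uM), then concentration-response follow-up.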

Assay [2] deals with Estrogen receptor beta (Homo sapiens) (UniProt Q92731). Kind of assay: OT_ER_ERbERb_1440: Odyssey Thera (OT) 24-hour HEK293T Protein-Complementation Assay for Estrogen Receptor-beta/-beta Homodimer (AID 2283380).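 Also: scored as signal increase over DMSO baseline for both agonists and antagonists.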 In short, it runs like this:
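HEK293T cells stably expressing ER beta LBD (aa 310-547) homodimer fragment-complementation reporter, dosed 24 h. Cells formaldehyde-fixed, Draq5-stained; gain in nuclear (agonist) or nuclear plus cytoplasmic (antagonist) fluorescence versus DMSO read by laser scanning cytometry.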

Assay [3] deals with Estrogen receptor (Homo sapiens) (UniProt P03372). Kind of assay: OT_ERa_GFPERaERE_0480: Odyssey Thera (OT) 8-hour HeLa Transcription Induction Assay for Estrogen Receptor (AID 2283381; active = hit-call score of the fitted dose curve at least 0.9, where 1 is the maximum; inactive = score below 0.9). In short, it runs like this:
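Cells (HeLa) receive compound; after 8 h, reporter fluorescence is imaged and quantified by high-content analysis. Gain-of-signal relative to DMSO gives the endpoint.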

For assay [4] the target is unchanged. Kind of assay: OT_ERa_GFPERaERE_0120: Odyssey Thera (OT) 2-hour HeLa Transcription Induction Assay for Estrogen Receptor (AID 2283382). The procedure, abridged:
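Measures ESR1 pathway reporter gain-of-signal in HeLa cells after a 2-hour treatment, detected as fluorescent protein induction by microscopy, DMSO as baseline.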

In assay [5] the target is Bile acid receptor (Homo sapiens) (UniProt Q96RI1). Kind of assay: OT_FXR_FXRSRC1_0480: Odyssey Thera (OT) 8-hour HEK293T Protein-Complementation Assay for Farnesoid X receptor/SRC-1 Co-activator (AID 2283383). In short, it runs like this: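 Co-activator recruitment to FXR was measured in living HEK293T cells, where interaction of the two fused partners restored an active fluorescent reporter. Signal gain after 8 h treatment was referenced to DMSO.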
Bile acid receptor (Homo sapiens), sequence (Q96RI1 whole entry, looked up, the tested form may be a part): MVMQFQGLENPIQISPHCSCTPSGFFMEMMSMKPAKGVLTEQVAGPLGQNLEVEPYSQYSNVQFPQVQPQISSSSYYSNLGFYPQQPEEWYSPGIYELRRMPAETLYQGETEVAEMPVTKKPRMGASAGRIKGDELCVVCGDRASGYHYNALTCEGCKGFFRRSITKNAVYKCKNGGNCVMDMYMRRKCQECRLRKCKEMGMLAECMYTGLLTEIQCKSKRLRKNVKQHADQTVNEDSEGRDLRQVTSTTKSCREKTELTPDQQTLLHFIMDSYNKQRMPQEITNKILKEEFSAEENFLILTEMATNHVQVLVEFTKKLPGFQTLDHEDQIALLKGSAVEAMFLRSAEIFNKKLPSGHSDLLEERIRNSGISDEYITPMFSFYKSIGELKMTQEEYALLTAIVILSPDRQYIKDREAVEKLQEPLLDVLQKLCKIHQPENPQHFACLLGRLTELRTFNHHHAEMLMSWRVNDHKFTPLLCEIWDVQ

Assay [6] has the same target. The assay can be described thus: OT_FXR_FXRSRC1_1440: Odyssey Thera (OT) 24-hour HEK293T Protein-Complementation Assay for Farnesoid X receptor/SRC-1 Co-activator (AID 2283384). In short, it runs like this:
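Cell-based binding reporter: interaction of FXR with SRC-1 brings reporter fragments together, giving a fluorescence signal read 24 h after dosing of HEK293T cells.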

Assay [7] concerns the target guinea pig Sigma Receptor, Non-selective Binding, SIGMAR1 (gene 100135589) (UniProt Q60492). Kind of assay: NVS_OR_gSIGMA_NonSelective: NovaScreen (NVS) Nuclear Receptor Binding Assay for guinea pig Sigma Receptor, Non-selective Binding (AID 2283367). In short, it runs like this: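 Radioligand displacement on guinea pig brain membranes, read by filter-based scintillation counting 1 h after dosing. Loss of signal versus DMSO; initial duplicate single-point screen at 25 uM, actives followed in concentration series.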

In the next assay the target is PGR (gene 5241) (UniProt P06401). Kind of assay: NVS_NR_hPR: NovaScreen (NVS) Nuclear Receptor Binding Assay for human Progestron Receptor (PR) (AID 2283360).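 Also: active means loss of bound radioligand signal versus DMSO baseline.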 In short, it runs like this:
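T47D lysate; tritiated or iodinated radioligand; scintillation count at 18 h. DMSO = negative control/baseline. Primary: 25 uM, duplicate. Secondary: concentration series for actives.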

Assay [8] addresses human Norepinephrine Transporter (NET), SLC6A2 (gene 6530) (UniProt P23975). Kind of assay: NVS_TR_hNET: NovaScreen (NVS) Transporter Assay for human Norepinephrine Transporter (NET) (AID 2283377).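 As to AC50: displacement of radioligand from human NET seen as loss of scintillation signal.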 The procedure, abridged: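 Cell-free radioligand binding using CHO-derived membrane protein expressing human NET, read by filter scintillation counting 1 h after dosing; loss of signal vs DMSO. Initial duplicate screen at 25 uM, actives retested in concentration series.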

Assay [9] addresses Peroxisome proliferator-activated receptor gamma (Homo sapiens) (UniProt P37231). The assay can be described thus: NVS_NR_hPPARg: NovaScreen (NVS) Nuclear Receptor Binding Assay for human Peroxisome Proliferator-activated Receptor gamma (PPARg) (AID 2283370). In short, it runs like this:
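FP read-out, 2 h post-dose, cell-free extracted receptor protein. Signal loss vs DMSO negative control = binding activity. Single-conc duplicate HTS at 25 uM; concentration-response follow-up for actives.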

Assay [10] deals with rat Serotonin Transporter (SERT), Slc6a4 (gene 25553) (UniProt P31652). Kind of assay: NVS_TR_rSERT: NovaScreen (NVS) Transporter Assay for rat Serotonin Transporter (SERT) (AID 2283375). In short, it runs like this:
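Radioligand displacement, filter scintillation readout; rat forebrain membrane prep, 1 h post-dose. Single-conc 25 uM duplicate screen, then concentration-response on actives. Loss of signal vs DMSO baseline.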

Assay [11] concerns the target Retinoic acid receptor RXR-alpha (Homo sapiens) (UniProt P19793). Kind of assay: OT_NURR1_NURR1RXRa_0480: Odyssey Thera (OT) 8-hour HEK293T Protein Complementation Assay for Nurr1/retinoid X receptor (RXR) (AID 2283385). In short, it runs like this: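 Compounds are applied to HEK293T cells carrying Nurr1 and RXRα linked to reporter fragments. After 8 h, fluorescence intensity reports heterodimer formation, with DMSO as baseline.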

Assay [12] has the same target. Kind of assay: OT_NURR1_NURR1RXRa_1440: Odyssey Thera (OT) 24-hour HEK293T Protein Complementation Assay for Nurr1/retinoid X receptor (RXR) (AID 2283386). In short, it runs like this: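 Measured as fluorescence from a reconstituted split reporter, this 24 h HEK293T complementation assay scores compound-induced gain of Nurr1/RXRα association relative to DMSO.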
Assay [13] concerns the target mouse Estrogen Receptor alpha (Era), Esr1 (gene 13982) (UniProt P19785). Kind of assay: NVS_NR_mERa: NovaScreen (NVS) Nuclear Receptor Binding Assay for mouse Estrogen Receptor alpha (Era) (AID 2283378).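 Also: hit means loss of bound radioligand signal relative to DMSO.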 In short, it runs like this: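 Filter scintillation counts of bound radioligand, measured 18 h post-dose, gave the readout; decreased signal relative to DMSO controls indicated displacement from mouse Era. Primary screen ran in duplicate at 25 uM; active chemicals were retested across concentrations.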

Assay [14] has as its target human Thyroid Receptor Alpha (TRa), THRA (gene 7067) (UniProt P10827). Kind of assay: NVS_NR_hTRa_Antagonist: NovaScreen (NVS) Nuclear Receptor Binding Assay for human Thyroid Receptor Alpha Antagonism (TRa) (AID 2283362).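 Also: activity is loss of signal relative to DMSO baseline.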 The procedure, abridged:
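AlphaLISA chemiluminescent immunoassay readout, taken 1 h post-dosing in a cell-free system with extracted protein. Activity was scored as signal loss against DMSO negative control, from duplicate single-concentration (25 uM) testing followed by concentration-response follow-up.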

The target in assay [15] is Retinoic acid receptor alpha (Homo sapiens) (UniProt P10276). The assay can be described thus: NVS_NR_hRARa_Agonist: NovaScreen (NVS) Nuclear Receptor Binding Assay for human Retinoic Acid Alpha Receptor Agonism (RAR) (AID 2283361). The procedure, abridged: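 Cell-free TR-FRET binding readout with extracted receptor protein, read 2 hours after dosing; gain-of-signal fitted relative to DMSO. Screened in duplicate at 25 uM, actives then run in concentration-response.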
Retinoic acid receptor alpha (Homo sapiens), sequence (P10276 whole entry, looked up): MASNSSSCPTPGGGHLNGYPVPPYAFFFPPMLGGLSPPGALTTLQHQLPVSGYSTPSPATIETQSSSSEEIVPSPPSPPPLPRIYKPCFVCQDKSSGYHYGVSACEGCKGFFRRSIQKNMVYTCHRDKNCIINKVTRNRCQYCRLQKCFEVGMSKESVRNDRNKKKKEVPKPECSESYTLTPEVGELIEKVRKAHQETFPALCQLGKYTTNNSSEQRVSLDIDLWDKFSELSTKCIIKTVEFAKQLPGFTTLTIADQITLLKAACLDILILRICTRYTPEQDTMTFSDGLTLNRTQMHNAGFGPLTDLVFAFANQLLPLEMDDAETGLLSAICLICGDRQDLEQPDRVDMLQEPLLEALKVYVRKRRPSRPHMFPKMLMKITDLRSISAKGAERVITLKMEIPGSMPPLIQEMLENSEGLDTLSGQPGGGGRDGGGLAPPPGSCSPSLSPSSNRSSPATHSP

Results filed as inconclusive are left out. The source made the active and inactive calls. The calls were made as follows, unless noted: active = hit-call score of the fitted dose curve at least 0.9, where 1 is the maximum; inconclusive = response in the unintended direction; inactive = score below 0.9.

For orientation: AC50 means the concentration giving half of the maximal activity seen.

mouse Estrogen Receptor alpha (Era), Esr1 (gene 13982), sequence (P19785 whole entry, looked up): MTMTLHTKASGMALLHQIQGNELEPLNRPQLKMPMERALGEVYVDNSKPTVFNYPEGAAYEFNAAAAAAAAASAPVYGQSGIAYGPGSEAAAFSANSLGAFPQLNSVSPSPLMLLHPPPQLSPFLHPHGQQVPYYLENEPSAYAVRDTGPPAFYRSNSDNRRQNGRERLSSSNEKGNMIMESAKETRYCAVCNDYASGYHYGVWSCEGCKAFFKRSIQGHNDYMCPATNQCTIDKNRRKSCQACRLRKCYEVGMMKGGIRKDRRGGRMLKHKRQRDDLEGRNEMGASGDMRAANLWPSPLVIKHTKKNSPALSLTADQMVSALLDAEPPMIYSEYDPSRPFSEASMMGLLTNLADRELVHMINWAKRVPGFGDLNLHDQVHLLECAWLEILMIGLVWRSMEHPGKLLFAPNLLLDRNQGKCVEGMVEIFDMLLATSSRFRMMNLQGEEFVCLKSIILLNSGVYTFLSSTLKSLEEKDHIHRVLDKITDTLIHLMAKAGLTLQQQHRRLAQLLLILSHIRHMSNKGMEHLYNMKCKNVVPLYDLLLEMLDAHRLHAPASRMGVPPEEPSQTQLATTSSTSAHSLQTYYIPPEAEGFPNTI
Nuclear receptor subfamily 1 group I member 2 (Homo sapiens), sequence (O75469 whole entry, looked up): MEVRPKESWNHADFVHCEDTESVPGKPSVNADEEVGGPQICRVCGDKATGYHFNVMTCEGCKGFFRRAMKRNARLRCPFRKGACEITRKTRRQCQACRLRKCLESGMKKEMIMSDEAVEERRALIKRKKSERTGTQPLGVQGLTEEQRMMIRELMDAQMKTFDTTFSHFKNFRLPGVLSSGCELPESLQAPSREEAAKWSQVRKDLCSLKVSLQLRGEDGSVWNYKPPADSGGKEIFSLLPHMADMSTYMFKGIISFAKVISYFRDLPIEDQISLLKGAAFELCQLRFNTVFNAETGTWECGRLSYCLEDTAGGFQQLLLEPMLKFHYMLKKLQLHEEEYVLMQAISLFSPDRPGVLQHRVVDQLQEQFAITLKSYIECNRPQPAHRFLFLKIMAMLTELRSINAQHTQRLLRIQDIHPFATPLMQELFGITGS
Estrogen receptor (Homo sapiens), sequence (P03372 whole entry, looked up): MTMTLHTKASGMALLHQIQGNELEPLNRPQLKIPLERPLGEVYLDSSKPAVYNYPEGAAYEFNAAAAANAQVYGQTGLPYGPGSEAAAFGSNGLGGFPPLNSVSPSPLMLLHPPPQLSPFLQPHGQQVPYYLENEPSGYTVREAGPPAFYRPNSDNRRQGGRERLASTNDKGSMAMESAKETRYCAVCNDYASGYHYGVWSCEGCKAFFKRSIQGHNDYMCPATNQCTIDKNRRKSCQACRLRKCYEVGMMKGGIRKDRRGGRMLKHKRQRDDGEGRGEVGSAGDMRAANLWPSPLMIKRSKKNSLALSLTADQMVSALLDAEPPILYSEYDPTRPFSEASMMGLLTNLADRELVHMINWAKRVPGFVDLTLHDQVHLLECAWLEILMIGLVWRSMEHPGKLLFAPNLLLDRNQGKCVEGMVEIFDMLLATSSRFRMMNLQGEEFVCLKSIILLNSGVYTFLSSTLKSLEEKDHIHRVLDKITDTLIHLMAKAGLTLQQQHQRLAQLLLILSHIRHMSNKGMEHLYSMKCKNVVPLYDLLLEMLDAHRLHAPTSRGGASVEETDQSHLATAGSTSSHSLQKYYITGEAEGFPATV
Estrogen receptor beta (Homo sapiens), sequence (Q92731 whole entry, looked up, the tested form may be a part): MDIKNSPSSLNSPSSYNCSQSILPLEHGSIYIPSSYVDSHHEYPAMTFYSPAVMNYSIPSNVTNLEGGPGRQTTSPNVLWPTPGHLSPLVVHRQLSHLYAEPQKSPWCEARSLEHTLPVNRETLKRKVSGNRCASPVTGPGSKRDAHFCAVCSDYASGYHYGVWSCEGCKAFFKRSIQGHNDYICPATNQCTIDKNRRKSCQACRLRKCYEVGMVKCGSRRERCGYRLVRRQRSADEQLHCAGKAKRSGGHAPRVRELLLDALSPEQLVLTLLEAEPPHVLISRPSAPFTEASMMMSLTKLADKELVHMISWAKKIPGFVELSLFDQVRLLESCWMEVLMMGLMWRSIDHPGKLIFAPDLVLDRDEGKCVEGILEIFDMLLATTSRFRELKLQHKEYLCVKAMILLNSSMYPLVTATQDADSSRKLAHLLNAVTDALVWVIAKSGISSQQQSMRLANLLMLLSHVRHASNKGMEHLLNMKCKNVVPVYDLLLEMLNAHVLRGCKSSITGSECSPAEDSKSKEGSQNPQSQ
Retinoic acid receptor RXR-alpha (Homo sapiens), sequence (P19793 whole entry, looked up, the tested form may be a part): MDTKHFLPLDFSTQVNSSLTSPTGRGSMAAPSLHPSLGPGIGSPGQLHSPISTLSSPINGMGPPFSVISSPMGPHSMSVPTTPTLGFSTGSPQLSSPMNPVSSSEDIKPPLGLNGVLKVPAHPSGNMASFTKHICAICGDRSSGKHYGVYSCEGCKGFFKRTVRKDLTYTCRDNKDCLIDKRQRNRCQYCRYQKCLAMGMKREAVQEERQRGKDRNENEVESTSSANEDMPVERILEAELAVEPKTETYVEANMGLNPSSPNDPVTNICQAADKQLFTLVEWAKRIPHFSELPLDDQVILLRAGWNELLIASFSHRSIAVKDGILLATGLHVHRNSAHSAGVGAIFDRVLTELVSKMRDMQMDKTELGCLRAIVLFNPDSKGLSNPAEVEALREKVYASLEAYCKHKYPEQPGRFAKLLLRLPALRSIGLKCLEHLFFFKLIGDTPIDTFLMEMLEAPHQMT
PGR (gene 5241), sequence (P06401 whole entry, looked up): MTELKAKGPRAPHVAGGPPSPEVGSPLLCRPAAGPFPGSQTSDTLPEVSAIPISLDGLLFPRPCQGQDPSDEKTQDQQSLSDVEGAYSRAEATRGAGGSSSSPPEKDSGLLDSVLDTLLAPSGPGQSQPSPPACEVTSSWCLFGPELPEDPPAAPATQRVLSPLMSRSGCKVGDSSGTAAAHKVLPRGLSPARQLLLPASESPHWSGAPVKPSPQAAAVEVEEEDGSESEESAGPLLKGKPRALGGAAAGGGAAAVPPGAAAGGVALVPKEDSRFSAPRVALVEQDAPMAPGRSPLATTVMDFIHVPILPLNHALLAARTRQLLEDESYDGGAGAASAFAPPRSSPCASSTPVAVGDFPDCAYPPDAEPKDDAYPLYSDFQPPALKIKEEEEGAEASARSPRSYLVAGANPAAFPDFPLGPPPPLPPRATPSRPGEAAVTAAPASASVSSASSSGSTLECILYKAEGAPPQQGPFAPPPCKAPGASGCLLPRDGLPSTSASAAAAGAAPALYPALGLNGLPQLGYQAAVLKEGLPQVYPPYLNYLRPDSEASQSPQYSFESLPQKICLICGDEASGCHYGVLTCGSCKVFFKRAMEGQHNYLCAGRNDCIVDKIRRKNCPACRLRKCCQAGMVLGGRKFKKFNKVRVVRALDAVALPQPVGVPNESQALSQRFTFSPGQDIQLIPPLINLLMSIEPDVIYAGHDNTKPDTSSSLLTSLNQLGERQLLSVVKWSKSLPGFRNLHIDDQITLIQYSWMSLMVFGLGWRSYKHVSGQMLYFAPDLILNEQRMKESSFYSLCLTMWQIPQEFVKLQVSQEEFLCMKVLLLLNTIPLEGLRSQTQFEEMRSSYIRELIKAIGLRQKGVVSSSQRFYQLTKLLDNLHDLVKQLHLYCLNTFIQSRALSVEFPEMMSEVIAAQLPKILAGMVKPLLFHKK
Peroxisome proliferator-activated receptor gamma (Homo sapiens), sequence (P37231 whole entry, looked up): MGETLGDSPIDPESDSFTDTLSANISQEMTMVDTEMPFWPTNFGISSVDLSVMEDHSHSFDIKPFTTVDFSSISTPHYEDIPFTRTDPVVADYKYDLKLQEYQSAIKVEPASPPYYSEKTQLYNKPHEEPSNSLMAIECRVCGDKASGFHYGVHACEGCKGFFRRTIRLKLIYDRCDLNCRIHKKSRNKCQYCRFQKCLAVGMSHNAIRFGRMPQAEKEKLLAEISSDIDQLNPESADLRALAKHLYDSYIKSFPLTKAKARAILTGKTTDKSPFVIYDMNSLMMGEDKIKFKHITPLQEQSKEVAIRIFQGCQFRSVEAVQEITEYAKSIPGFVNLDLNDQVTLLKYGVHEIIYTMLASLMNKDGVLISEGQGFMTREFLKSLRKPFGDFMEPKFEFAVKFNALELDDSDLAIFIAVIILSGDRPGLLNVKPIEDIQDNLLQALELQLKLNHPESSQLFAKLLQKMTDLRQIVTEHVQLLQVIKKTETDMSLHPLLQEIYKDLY

Take `CCCCNS(=O)(=O)c1ccccc1`: the outcome in [1], in assay [2], in assay [3], in assay [4], in assay [5] and in assay [6] was inactive.

For the molecule `CC(C)[N+](C)(CCOC(=O)C1c2ccccc2Oc2ccccc21)C(C)C`, in assay [7], the AC50 is 2.4 µM (active).

Turning to `CC/C=C\C/C=C\C/C=C\CCCCCCCC(=O)OC`, the call with PGR (gene 5241) was inactive. Further, in assay [8], the AC50 is 11.1 µM (active).

`Cc1ccc([N+](=O)[O-])cc1N`: the outcome (in the assay with PGR (gene 5241); in [1]; in assay [9]; in assay [10]; in assay [8]; in [3]) was inactive. Further, the molecule was called inactive in [4], in assay [5], in assay [6], in assay [11] and in [12].

Turning to `CCCCCCCCCCCCc1ccc(O)cc1`, the molecule was called inactive in assay [1], in assay [9] and in assay [13]. Further, the values for the AC50 in assay [2], in assay [3] and in [4] were 0.981 µM (active), 0.444 µM (active) and 0.612 µM (active), respectively.

`CC(C)c1ccc(O)c(C(C)C)c1`: the outcome in assay [14], in assay [9], in assay [2], in assay [3], in assay [4] and in assay [11] was inactive.

For the molecule `CCCCC/C=C\C/C=C\CCCCCCCC(=O)O`, the outcome in assay [14], in assay [3], in assay [4], in assay [5], in [6] and in assay [11] was inactive. In addition, the AC50 in assay [1] is 4.88 µM (active); in [9], 6.85 µM (active); in [13], 35.8 µM (active).

For `O=C(O)c1cc(O)c2ccccc2c1O`, the outcome in assay [15], in assay [11] and in assay [12] was inactive. For the same molecule, the AC50 was 18.4 µM (active) in assay [14], 5.21 µM (active) in assay [1], 18.1 µM (active) in [3] and 25.4 µM (active) in assay [4].

As for `CC(C)(C)C1CCC(=O)CC1`, the call in assay [1], in [3], in [4], in assay [5], in assay [6] and in [11] was inactive. The result in assay [12] was inactive.

For `CCCCNS(=O)(=O)c1ccc(C)cc1`, the result in assay [15], in assay [1], in assay [3], in assay [4] and in assay [12] was inactive.

In the case of `CC1=CC=C(C(C)C)CC1`, the call in [1], in assay [11] and in assay [12] was inactive. Further, the values for the AC50 in assay [3] and in assay [4] were 23.6 µM (active) and 23.8 µM (active), respectively.

Turning to `Cc1cc(=O)[nH]c(=O)[nH]1`, the molecule was classed as inactive with PGR (gene 5241).

In the case of `CC(C)(C)NC(=O)[C@H]1CC[C@H]2[C@@H]3CC[C@H]4NC(=O)C=C[C@]4(C)[C@H]3CC[C@]12C`, the molecule was called inactive in [1], in assay [9], in [13], in [3] and in assay [5]. Further, the AC50 in assay [6] is 3.77 µM (active).

Consider `CCOC(=O)c1ccc(C)cc1`, for which the call in [1], in assay [9], in assay [2], in assay [3], in assay [4] and in [11] was inactive. The molecule was called inactive in [12].

Take `CCCCCCOc1ccc(N)cc1`: the result in assay [1], in assay [3], in assay [4], in assay [5], in assay [11] and in [12] was inactive. For the same molecule, the half-maximal activity concentration (AC50) in [6] is 14.3 µM (active).

The record behind these values is PubChem BioAssay (EPA / NIEHS).
